In PubChem BioAssay (Tox21):
Records with an inconclusive call do not appear. Active and inactive are the calls of the source. Unless noted, the call rests on the fitted dose curve; in most records, active means well fitted curve in the direction sought with a large enough effect in the repeat runs; inconclusive means weak or mixed curves; inactive means no such curve, though single readings can be large; an effect the other way counts as inactive or inconclusive.

Key:
[1] = qHTS assay for small molecules that induce genotoxicity in human embryonic kidney cells expressing luciferase-tagged ATAD5 (AID 651632); further: nearly all actives have a fitted effect of over 15% in size
Procedure, shortened: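 Cells were seeded at 2,000 per well, dosed with compound, and incubated 16 hr at 37C in 5% CO2. Luciferase activity was then quantified after a 30 min room-temperature incubation with Amplite.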

[2] = qHTS assay for small molecule agonists of the p53 signaling pathway - cell viability (AID 651633; calls by dose curve;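 further: p53RE-bla HCT reporter cells with a stable beta-lactamase p53 reporter; series mostly up to about 83 µM; nearly all actives have a fitted effect of over 30% in size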)
Procedure, shortened: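 p53RE-bla cells, seeded at 4,000 per well and rested 5 h at 37 C/5% CO2, received compounds in DMSO for 16 h at 37 C. CellTiter-Glo was then added, and luminescence was read after 30 min at room temperature to gauge cytotoxicity.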

[3] = qHTS assay for small molecule disruptors of the mitochondrial membrane potential - cell viability (AID 720634; calls by dose curve;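 further: human HepG2 liver cancer cells; series mostly up to about 83 µM; nearly all actives have a fitted effect of over 20% in size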)
Procedure, shortened: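 Cytotoxicity was measured by ATP quantitation in HepG2 wells that had first been treated with compound for 1 hr and stained with m-MPI dye; CellTiter-Glo incubation was 30 min at room temperature.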

[4] = qHTS assay for small molecule disruptors of the mitochondrial membrane potential (AID 720635)
Procedure, shortened: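 HepG2 cells (2,000/well) attached overnight at 37C, then took compound for 1 hr at 37C, 5% CO2. Mito-MPS dye was added for 30 min; fluorescence was read at 490/535 nm (monomers) and 540/590 nm (aggregates).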

[5] = qHTS assay to test for compound auto fluorescence at 590 nm (red) in HepG2 cells (AID 720674)
Procedure, shortened: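 Compound auto-fluorescence is scored relative to Rose Bengal sodium, measured at 540/590 nm in live HepG2 cultures after 1 hr compound contact (37 C, 5% CO2).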

[6] = qHTS assay to test for compound auto fluorescence at 535 nm (green) in HepG2 cells (AID 720675)
[7] = qHTS assay to test for compound auto fluorescence at 460 nm (blue) in HEK293 cells (AID 720678)
Procedure, shortened: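 Blue-channel (Ex/Em 405/460 nm) intensity measured in HEK293 cultures after overnight compound exposure at 37C; signal expressed relative to triamterene. Cells plated 2,000 per well in 10% dialyzed FBS medium and allowed 4-5 hr to attach.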

[8] = qHTS assay to test for compound auto fluorescence at 590 nm (red) in HEK293 cells (AID 720679)
Procedure, shortened: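 Red-channel autofluorescence (Ex/Em 540/590 nm; Rose Bengal sodium reference) was measured after overnight 37C, 5% CO2 exposure of attached HEK293 cells, 2,000 per well in medium with 10% dialyzed FBS.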

[9] = qHTS assay to test for compound auto fluorescence at 460 nm (blue) in HEK293 cell free culture (AID 720681)
Procedure, shortened: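 Test compounds were pinned into cell-free culture medium (DMEM with 10% FBS) and fluorescence was read directly at Ex/Em 405/460 nm. Signals were expressed as fluorescence equivalents of triamterene, with DMSO vehicle as control.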

[10] = qHTS assay to test for compound auto fluorescence at 535 nm (green) in HEK293 cell free culture (AID 720682)
Procedure, shortened: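 Green-channel intensity (Ex/Em 485/535 nm) was recorded from compound-treated wells containing only DMEM with 10% FBS. Fluorescein provided the equivalency standard.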

[11] = qHTS assay to test for compound auto fluorescence at 590 nm (red) in HEK293 cell free culture (AID 720683)
Procedure, shortened: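 Tox21 10K library compounds were pinned into cell-free DMEM with 10% FBS and fluorescence was read at excitation 540 nm. Activity is expressed as Rose Bengal sodium equivalency.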

[12] = qHTS assay to test for compound auto fluorescence at 590 nm (red) in HepG2 cell free culture (AID 720684)
Procedure, shortened: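 Ex 540 / Em 590 nm read of compound in cell-free MEM (10% FBS). Rose Bengal sodium reference.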

[13] = qHTS assay to test for compound auto fluorescence at 460 nm (blue) in HepG2 cell free culture (AID 720685)
Procedure, shortened: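 Cell-free plates of MEM plus 10% FBS received 23 nL compound or DMSO vehicle; blue-channel (405/460 nm) intensity scored against triamterene as reference fluorophore.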

[14] = qHTS assay to test for compound auto fluorescence at 535 nm (green) in HepG2 cell free culture (AID 720686)
[15] = qHTS assay to test for compound auto fluorescence at 460 nm (blue) in HepG2 cells (AID 720687)
Procedure, shortened: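 Cells (2,000/well in MEM with 10% FBS) attached overnight at 37 C, then were exposed to compound or DMSO for 1 hr at 37 C, 5% CO2. Fluorescence read at Ex/Em 405/460 nm, expressed as triamterene-equivalent signal.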

[16] = target: Glucocorticoid receptor (Homo sapiens) (UniProt P04150); test: qHTS assay to identify small molecule agonists of the glucocorticoid receptor (GR) signaling pathway (AID 720691; active means well fitted activation curve with a large enough effect in the signal ratio in the repeat runs, not every such curve was filed as active; the % refers to the signal ratio)
Chain of Glucocorticoid receptor (Homo sapiens) (P04150 whole entry, looked up): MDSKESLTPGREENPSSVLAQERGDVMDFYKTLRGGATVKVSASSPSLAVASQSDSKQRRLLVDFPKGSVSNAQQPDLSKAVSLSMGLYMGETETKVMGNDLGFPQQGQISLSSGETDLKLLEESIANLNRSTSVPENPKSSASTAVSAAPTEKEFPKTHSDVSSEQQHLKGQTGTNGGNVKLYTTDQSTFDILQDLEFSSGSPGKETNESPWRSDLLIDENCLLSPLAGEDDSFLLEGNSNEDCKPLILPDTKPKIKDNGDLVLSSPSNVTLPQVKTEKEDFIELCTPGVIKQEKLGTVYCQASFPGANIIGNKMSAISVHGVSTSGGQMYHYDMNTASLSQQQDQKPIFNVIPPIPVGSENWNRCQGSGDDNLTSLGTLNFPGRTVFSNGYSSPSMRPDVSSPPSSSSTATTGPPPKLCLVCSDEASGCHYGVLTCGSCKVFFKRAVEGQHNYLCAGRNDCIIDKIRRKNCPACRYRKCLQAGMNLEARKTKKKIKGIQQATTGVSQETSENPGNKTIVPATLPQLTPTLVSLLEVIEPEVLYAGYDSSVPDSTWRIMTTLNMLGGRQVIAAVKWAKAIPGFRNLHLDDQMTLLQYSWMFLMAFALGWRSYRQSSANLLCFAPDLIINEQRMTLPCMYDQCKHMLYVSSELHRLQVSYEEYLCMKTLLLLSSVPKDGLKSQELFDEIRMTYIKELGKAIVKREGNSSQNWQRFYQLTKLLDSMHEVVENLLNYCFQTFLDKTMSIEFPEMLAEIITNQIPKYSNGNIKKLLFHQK
Procedure, shortened: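 Steps: seed GR-bla HeLa cells, incubate 4 h at 37 C/5% CO2; pin-transfer DMSO-dissolved compounds; incubate 18 h at 37 C; add LiveBLAzer B/G FRET substrate; after 2 h at room temperature, measure fluorescence.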

[17] = qHTS assay for small molecules that induce genotoxicity in human embryonic kidney cells expressing luciferase-tagged ATAD5 - cell viability (AID 651634; calls by dose curve; further: nearly all actives have a fitted effect of over 25% in size)
Procedure, shortened: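 Cells (HEK293T, luciferase-tagged ATAD5) are seeded at 2,000 per well, dosed with compound or DMSO vehicle, and incubated 15.5 hr at 37C and 5% CO2. CellTiter-Fluor is added for 30 min before fluorescence is measured.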

[18] = qHTS assay to test for compound auto fluorescence at 535 nm (green) in HEK293 cells (AID 720680)
[19] = target: Glucocorticoid receptor (Homo sapiens) (UniProt P04150); test: qHTS assay to identify small molecule antagonists of the glucocorticoid receptor (GR) signaling pathway (AID 720692; active means well fitted inhibition curve with a large enough effect in the signal ratio in the repeat runs, not every such curve was filed as active; the % refers to the signal ratio)
Procedure, shortened: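 Antagonism was scored as loss of dexamethasone-driven (5 nM final) reporter signal in HeLa cells bearing a glucocorticoid response element–beta-lactamase construct, after 18 h compound exposure at 37 C and 2 h FRET substrate loading.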
On the % scale 0 is the no-effect control and ±100 the full control effect.

C=CCn1c(=O)n([C@@H]2O[C@H](CO)[C@@H](O)[C@H]2O)c2nc(N)[nH]c(=O)c21
inactive: Potency [1] | Potency [2] | Potency [3] | Potency [4] | outcome [5] | outcome [6] | Potency [7] | outcome [8] | Potency [9] | outcome [10] | outcome [11] | outcome [12] | Potency [13] | outcome [14]

CCN1CCCC(OC(=O)C(c2ccccc2)c2ccccc2)C1 (configuration not stated)
inactive: Potency [1] | Potency [2] | Potency [3] | fluorescence, relative to Rose Bengal [5] 0.0398% [at 18.6 µM] | fluorescence, % of fluorescein control [6] 0.107% [at 18.6 µM] | fluorescence, % of triamterene [7] 0.0169% [at 18.6 µM] | fluorescence, % of fluorescent control [8] -0.0352% [at 18.6 µM] | fluorescence, % of fluorescent control [9] 0.0253% [at 18.6 µM] | activity change [10] 0.0002% [at 18.6 µM] | fluorescence, % of fluorescent control [11] 0.138% [at 18.6 µM] | fluorescence, % of Rose Bengal [12] 0.44% [at 18.6 µM] | fluorescence, % of fluorescent control [13] -0.0343% [at 18.6 µM] | fluorescence, % of fluorescein control [14] 0.088% [at 18.6 µM] | fluorescence, % of fluorescent control [15] 0.0078% [at 18.6 µM] | Potency [16]

C=CC(=O)N1CCOCC1
inactive: Potency [1] | Potency [2] | Potency [17] | outcome [6] | Potency [7] | outcome [8] | Potency [9] | outcome [10] | outcome [11] | outcome [12] | Potency [13] | outcome [14] | Potency [15] | Potency [16]

CCCCCCCCN(C)CCCCCCCC
inactive: Potency [1] | Potency [2] | Potency [17] | Potency [3] | outcome [6] | Potency [7] | outcome [8] | outcome [18] | Potency [9] | outcome [10] | outcome [11] | outcome [12] | Potency [13] | outcome [14] | Potency [15] | Potency [16] | Potency [19]

CCC(=O)c1cccc(Cl)c1
inactive: Potency [1] | Potency [2] | Potency [17] | Potency [3] | outcome [6] | Potency [7] | outcome [8] | Potency [9] | outcome [10] | outcome [11] | outcome [12] | Potency [13] | outcome [14] | Potency [15] | Potency [16] | Potency [19]

CC(CCO)CCCC(C)(C)O (configuration not stated)
inactive: Potency [1] | Potency [2] | Potency [17] | Potency [3] | outcome [5] | outcome [6] | Potency [7] | outcome [8] | outcome [18] | Potency [9] | outcome [10] | outcome [11] | outcome [12] | Potency [13] | outcome [14] | Potency [15] | Potency [16] | Potency [19]

CCN(CC)S(=O)(=O)c1ccc(C(=O)O)cc1
inactive: Potency [1] | Potency [2] | Potency [17] | Potency [3] | outcome [5] | outcome [6] | Potency [7] | outcome [8] | outcome [18] | Potency [9] | outcome [10] | outcome [11] | outcome [12] | Potency [13] | outcome [14] | Potency [15] | Potency [16] | Potency [19]

OC/C=C/c1ccccc1
inactive: Potency [1] | Potency [2] | Potency [3] | outcome [5] | outcome [6] | Potency [7] | outcome [8] | outcome [18] | Potency [9] | outcome [10] | outcome [11] | outcome [12] | Potency [13] | outcome [14] | Potency [15]
